Only some compounds are listed: those with a hit (about 6.5% of all), similar ones and a draw of the others.
HT1080-NT tox = kills 2HG-producing HT-1080-NT fibrosarcoma cells; HT-1080-NT fibrosarcoma viability, CellTiter-Glo ATP luminescence, 48 h; Potency, µM (titrated, usually from 46.1 µM), hits mostly cytotoxic; 360,000 tested, 1.6% active; AID 686970;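 note: NT is the 2HG producing partner of a matched IDH1 knockdown line; nearly all actives have a fitted effect of over 55% in size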
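HT-1080-NT; 750 cells/well; 5% FBS RPMI; 48 h compound, 37 degrees C; CellTiter-Glo luminescence; curve fitting and curve-class assignment.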
HepG2 tox = HepG2 cytotoxicity, counter-screen for TGF-b inhibitors | 410,000 tested, 0.76% active | AID 588856 | Potency, µM (highest dose often 46.1 µM), hits mostly cytotoxic | HepG2 CAGA-GFP viability, ATP luminescence, 18 h
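HepG2 CAGA-GFP cells (1000/well, DMEM with 1% FBS) received compound, then TGF-beta at 500 pg/mL final, and were incubated 18 hours at 37 degrees C. Viability was read by CellTiter-Glo luminescence. Media-only wells were set as complete cell-killing and DMSO as no toxicity.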
HT1080 IDH1KD tx = HT-1080 IDH1 knockdown cell toxicity (counter line); Potency, µM (highest dose often 46.1 µM), usual class: cytotoxic; HT-1080 IDH1 knockdown viability, ATP luminescence, 48 h; 360,000 tested, 2% active
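Luminescent ATP read-out (CellTiter-Glo, 10 min at room temperature) after 48 h compound exposure at 37 °C gave viability of IDH1-knockdown HT-1080 cells. Activity was normalised to DMSO and cell-free wells, then fitted as concentration-response curves.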
TGFb inhibitor = blocks TGF-b signaling; Potency, µM (doses to about 46.1 µM), hits mostly inhibitors; 410,000 tested, 1.2% active; HepG2 CAGA-GFP TGF-b/SMAD3 reporter, GFP fluorescence, 18 h; TGF-beta stimulated, 500 pg/mL final; note: nearly all actives have a fitted effect of over 65% in size
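Inhibition of TGF-beta-driven CAGA-GFP reporter expression in HEPG2 cells is measured by cellular GFP fluorescence after 18 h stimulation with 500 pg/mL recombinant TGF-beta in 1% FBS medium at 37 degrees C.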
IL1B secr inh = blocks inflammasome-driven IL-1 beta release | 360,000 tested, 4.7% active | activity change, % at 57.5 µM | THP-1 LPS/ATP IL-1B secretion, AlphaLISA, 16 h; stronger effect = lower value; in the data active = activity change below about -50%; inconclusive = mostly about -30% to -49%
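Secreted IL-1B measured by AlphaLISA bead assay after 16 h compound exposure of THP-1 cells; compounds (final up to 57.5 uM) added 1 h before LPS (250 ng/mL) and ATP (1.25 mM) stimulation; lower signal means less secretion.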
Giardia kill = kills Giardia lamblia; Giardia lamblia trophozoite viability; activity change, % at 7.66 µM, hits read low; 340,000 tested, 0.15% active; AID 540267; in the data active = activity change below about -80%; inconclusive = between about -30% and that limit;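 note: parasites exposed to compound for two days anaerobically before the ATP read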
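Killing of trophozoites was scored by loss of ATP luminescence after a 48 hrs anaerobic exposure to compounds at 37 deg C, using 100 cells per well.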
Each line names hits and unclear results; the compound was inactive in the other large screens. Unless noted, calls come from the whole dose curve; as a rule, active = well fitted curve in the direction sought with a large enough effect; inconclusive = small, poorly fitted or top-dose-only effect, or another doubt; inactive = no such curve, though single readings can be large; an effect the other way counts as inactive or inconclusive.

Cc1nc2c(-c3ccc(Cl)cc3)cnn2c(N)c1-c1ccc(F)cc1	IL1B secr inh inconclusive, Giardia kill inconclusive
CC1CCCCC1NC(=O)CN1C(=O)NC(Cc2ccccc2)(Cc2ccccc2)C1=O (stereo unspecified)	none
Cc1ccc(S(=O)(=O)C(NC(=O)c2ccccc2)=C(Cl)Cl)cc1	HT1080-NT tox inconclusive, HT1080 IDH1KD tx inconclusive, IL1B secr inh -117
CCOc1cc(CN2CCN(c3cccc(C(F)(F)F)c3)CC2)ccc1O	HT1080 IDH1KD tx inconclusive
COc1ccccc1NC(=O)Cn1cnc2c(oc3nc4c(cc32)CCCC4)c1=O	HT1080-NT tox inconclusive
Cc1ccc(C(=O)NC(=C(Cl)Cl)S(=O)(=O)c2ccc(Cl)cc2)cc1	HT1080-NT tox inconclusive, HT1080 IDH1KD tx inconclusive, TGFb inhibitor inconclusive, IL1B secr inh -64
Cc1ccc2[nH]c(=O)c(CN(Cc3ccc4c(c3)OCO4)Cc3nnnn3Cc3ccco3)cc2c1	TGFb inhibitor inconclusive, IL1B secr inh -59
COc1ccccc1C(CNC(=O)c1cccc(S(=O)(=O)N2CCCc3ccccc32)c1)N(C)C (stereo unspecified)	IL1B secr inh inconclusive
Cc1cnc(C)c(Nc2nc(C(N)Cc3ccc(F)cc3)cs2)n1 (stereo unspecified)	HT1080-NT tox 21µM, HT1080 IDH1KD tx inconclusive, TGFb inhibitor inconclusive (no result: Giardia kill)
OC(CNC1CCCC1)COc1ccc(-c2ccccc2)cc1 (stereo unspecified)	HT1080-NT tox inconclusive, HT1080 IDH1KD tx inconclusive, IL1B secr inh -63.2
CC(C)NC(=O)NC(=O)COc1cccc2c1OC(C)(C)C2	none
O=c1c2ccccc2sn1-c1ccc(F)cc1	HT1080-NT tox inconclusive, TGFb inhibitor 10µM, IL1B secr inh -109
CCN(CC)CCNC(=O)c1[nH]c2ccccc2c1Sc1ccc(Cl)cc1	HepG2 tox 14µM, TGFb inhibitor inconclusive (no result: HT1080-NT tox, HT1080 IDH1KD tx, IL1B secr inh, Giardia kill)
COc1ccc(C(c2c(O)nc(SC)n(C)c2=O)c2c(O)nc(SC)n(C)c2=O)cc1O	none
c1ccc(-c2nnc3oc(-c4cccs4)nn23)cc1	TGFb inhibitor inconclusive, IL1B secr inh -104 (no result: Giardia kill)
Cc1c(-c2nc(N)nc(Nc3ccccc3F)n2)oc2ccccc12	none
COc1ccc(C(CNC(=O)c2oc3ccc(Br)cc3c2C)N2CCCCC2)cc1 (stereo unspecified)	IL1B secr inh -82
O=C1NC(SCCCF)=N/C1=C/c1ccc(-n2cncn2)cc1	none
COc1ccc(/C=N/n2c(C)nc3ccccc3c2=O)cc1OC	TGFb inhibitor inconclusive
O=C(Nc1ccncc1)c1cc(-c2ccccc2)nc2ccccc12	HT1080 IDH1KD tx inconclusive (no result: Giardia kill)
COc1ccc(S(=O)(=O)Nc2ccc(C)cc2)cc1N(C)S(=O)(=O)c1ccc(Cl)cc1	HT1080-NT tox inconclusive, TGFb inhibitor inconclusive, IL1B secr inh -60
COc1ccc(C(=O)NC2CCCc3ccccc32)cc1[N+](=O)[O-] (stereo unspecified)	HT1080-NT tox inconclusive, HT1080 IDH1KD tx 15µM
CCOc1ccc2[nH]c(C(=O)N/N=C/c3cc(OC)c(OC)c(OC)c3)cc2c1	IL1B secr inh -79
Fc1ccc2c(c1)C(c1ccncc1)=NNC(c1ccc(Cl)cc1)=N2	TGFb inhibitor inconclusive, IL1B secr inh -67
CCN(c1cccc(C)c1)S(=O)(=O)c1cc(CN2C(=O)c3cccnc3C2=O)ccc1OC	HepG2 tox 11µM
Cc1ccc(SCc2[nH]nc3c2C2(C(=O)N(C)c4ccccc42)C(C#N)=C(N)O3)cc1 (stereo unspecified)	HT1080-NT tox 15µM, HT1080 IDH1KD tx inconclusive
CCOC(=O)c1c(NC(=O)/C=C/C(=O)O)sc(C)c1-c1ccc(Cl)cc1	HT1080-NT tox inconclusive, HepG2 tox 17.8µM, HT1080 IDH1KD tx 23.1µM, TGFb inhibitor inconclusive, IL1B secr inh -71.3
CC(C)NCC(O)(c1ccc(Cl)cc1)c1ccc(Cl)cc1	TGFb inhibitor inconclusive, IL1B secr inh -84
O=c1cc(CCl)nc(Cc2c(Cl)cccc2Cl)[nH]1	HT1080-NT tox 23µM, HT1080 IDH1KD tx 26µM
COc1ccc(Cc2ccccc2C(=O)O)cc1	none
Cc1cc(O)c2c(c1O)C(=O)[C@]13C(=C2O)C(=O)[C@@H]2[C@@H](O)[C@H]1[C@@H]1[C@H](O)[C@H]3C(=O)C3=C(O)c4c(O)cc(C)c(O)c4C(=O)[C@]312	HT1080-NT tox 0.73µM, HT1080 IDH1KD tx 0.92µM, TGFb inhibitor inconclusive
Cc1cccc2cc3c(nc12)SC(=NCC1CCCO1)N(Cc1ccco1)C3 (stereo unspecified)	HT1080-NT tox 5.8µM, HT1080 IDH1KD tx 10µM, TGFb inhibitor inconclusive, IL1B secr inh -100
CC(C)N(C(=S)NCc1ccccc1)c1ccccc1	IL1B secr inh -50
O=C(CSC1=NCCN1)Nc1cccc([N+](=O)[O-])c1	IL1B secr inh -67
CCOc1ccc(S(=O)(=O)N2CCC(C(=O)N3CCCCCC3)CC2)cc1C	IL1B secr inh -52.0
CCOC(=O)c1cccc(NC(=O)C2CCN(c3nnc(C)c4c(C)n(-c5ccccc5)nc34)CC2)c1	TGFb inhibitor inconclusive (no result: HT1080-NT tox, HT1080 IDH1KD tx, IL1B secr inh, Giardia kill)
C/C=C/COC(=O)c1[nH]c2c(c1C)C(=O)CC(c1ccc(N(C)C)cc1)C2 (stereo unspecified)	none
NC(Cc1ccc(C(F)(F)F)cc1)c1csc(Nc2ccc(C(=O)NCCCO)cn2)n1 (stereo unspecified)	HT1080-NT tox inconclusive, HT1080 IDH1KD tx inconclusive, TGFb inhibitor inconclusive (no result: Giardia kill)
CCCSc1nc2cc(OC)c(OC)cc2c(=N)n1CCCN1CCOCC1	HT1080-NT tox 15µM, HT1080 IDH1KD tx inconclusive, IL1B secr inh -52
O=C(Nc1ccc2nc3n(c(=O)c2c1)CCCCC3)c1ccccc1[N+](=O)[O-]	IL1B secr inh inconclusive
O=[N+]([O-])c1ccc(C=NNc2ccccc2)cc1	HT1080 IDH1KD tx inconclusive, TGFb inhibitor inconclusive
Clc1ccc(CNCCCSc2ncccn2)cc1Cl	IL1B secr inh -62
COc1ccc(C2CC(c3ccc(C(F)(F)F)cc3)=NN2c2ccc(S(N)(=O)=O)cc2)cc1 (stereo unspecified)	HT1080-NT tox inconclusive, HT1080 IDH1KD tx inconclusive, TGFb inhibitor inconclusive
O=C(Nc1ccc2ccccc2c1)c1nc(S(=O)(=O)Cc2ccccc2F)ncc1Cl	TGFb inhibitor inconclusive (no result: HT1080-NT tox, HT1080 IDH1KD tx, IL1B secr inh, Giardia kill)
O=C(COC(=O)C1CC(=O)N(c2ccc3c(c2)OCCO3)C1)NC1CCCc2ccccc21 (stereo unspecified)	none
Cc1ccccc1NC(=O)Nc1nc(C(N)C2CCCCC2)cs1 (stereo unspecified)	HT1080-NT tox inconclusive, HT1080 IDH1KD tx inconclusive, TGFb inhibitor inconclusive, IL1B secr inh -54 (no result: Giardia kill)
